Assay outcomes deposited in PubChem by several laboratories.
LGR2 antag – blocks bursicon-induced cAMP signaling via Drosophila LGR2; inhibition, % at 9.99 µM; 380,000 compounds, 0.35% hits; HEK293 LGR2, CRE-luciferase, bursicon-stimulated, 4 h; AID 720647;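 active = drop in luminescence signal, shown as inhibition above about 50% in the replicate tests, limit read from the data, passing the limit was not always enough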;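 also: agonist challenge used bursicon conditioned medium at about half maximal strength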
SENP8 block-1 – blocks human SENP8 cleavage of Nedd8 substrate; AID 602440; recombinant SENP8, Nedd8 substrate fluorescence; inhibition, % at 20 µM; Q96LD8; 360,000 compounds, 0.64% hits; in the data active = inhibition mostly above about 40%, no sharp cut-off; inactive = mostly below about 27%
Target sequence (Q96LD8 whole entry, looked up): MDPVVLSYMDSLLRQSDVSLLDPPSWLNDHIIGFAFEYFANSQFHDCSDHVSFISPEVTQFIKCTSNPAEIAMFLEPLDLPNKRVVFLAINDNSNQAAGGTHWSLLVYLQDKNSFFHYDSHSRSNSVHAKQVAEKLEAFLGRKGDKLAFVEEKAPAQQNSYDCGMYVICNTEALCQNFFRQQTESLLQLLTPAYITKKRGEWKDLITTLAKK
HSP90 inh – HSP90 refolding inhibition in rabbit reticulocyte lysate. 290,000 compounds, 0.91% hits. AID 1789. inhibition, % at 5.6 µM. luciferase refolding luminescence, 3 h;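 active = inhibition above the screen-wide mean plus 3 SD, computed separately per campaign, cut at about 16% in these data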;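 also: 0% = DMSO wells and 100% = 60 µM geldanamycin wells; inhibitors lower the luminescence because luciferase stays unfolded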
SENP6 inh – SENP6 protease inhibition; inhibition, % at 10 µM; AID 2599; Q9GZR1; 330,000 compounds, 1.8% hits; Recombinant SENP6 catalytic domain, aminoluciferin luminescence;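 active = inhibition above about 50% at the single tested dose, limit read from the data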;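 also: plate controls were DMSO wells with enzyme for no effect and DMSO wells lacking enzyme for full effect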
SENP7 block – blocks the human protease SENP7; AID 434973; 330,000 compounds, 1.5% hits; inhibition, % at 5 µM; recombinant SENP7, Z-RLRGG-aminoluciferin luminescence, 40 min; Q9BQF6;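 active = inhibition above about 50% at the single test dose, limit read from the data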;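 also: plate controls were DMSO with enzyme for no effect and no enzyme buffer wells for full effect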
Target sequence (Q9BQF6 706-1050 limits assumed): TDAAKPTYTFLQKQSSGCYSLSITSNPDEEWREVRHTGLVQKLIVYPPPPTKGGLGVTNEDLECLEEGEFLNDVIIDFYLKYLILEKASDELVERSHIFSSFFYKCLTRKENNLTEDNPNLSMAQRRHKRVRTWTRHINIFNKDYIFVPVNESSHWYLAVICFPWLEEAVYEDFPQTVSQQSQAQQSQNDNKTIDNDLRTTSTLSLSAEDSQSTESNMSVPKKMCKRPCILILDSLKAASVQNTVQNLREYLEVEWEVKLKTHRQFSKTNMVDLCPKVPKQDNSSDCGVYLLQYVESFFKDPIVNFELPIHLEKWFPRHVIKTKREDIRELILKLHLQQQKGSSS
SENP8 block-2 – blocks the human protease SENP8 | Q96LD8 | purified SENP8, Z-RLRGG-aminoluciferin cleavage, luminescence | inhibition, % at 10 µM | 330,000 compounds, 1.2% hits | AID 2540; in the data active = inhibition above about 50%
Numbers without * were called inactive. A selection: hits, their analogues and other compounds. The true share with any hit is near 2.3%.

CNC(=O)C[C@@H]1CC[C@H]2[C@@H](COC[C@H](O)CN2Cc2ccc(C(F)(F)F)cc2)O1 was read as LGR2 antag -2.
`O=C(CSc1nnc2ccccn12)Nc1cccc(-c2nc3ccccc3s2)c1` gave LGR2 antag -43, SENP8 block-1 -127, HSP90 inh -1, SENP6 inh 15, SENP7 block 63* and SENP8 block-2 -2.
`C[C@@H]1CN([C@H](C)CO)C(=O)c2ccccc2-c2ccccc2CO[C@@H]1CN(C)S(=O)(=O)c1ccc([N+](=O)[O-])cc1` gave LGR2 antag 5.
`Cc1[nH]c2c(C)cccc2c1CCNC(=O)c1ccc2c(c1[N+](=O)[O-])C(=O)c1ccccc1C2=O` gave SENP8 block-1 43*, HSP90 inh 0, SENP6 inh -3, SENP7 block 6 and SENP8 block-2 7.
Screening Nc1ccc2nc(COc3ccccc3)[nH]c2c1 returned LGR2 antag -10, SENP8 block-1 6, HSP90 inh 2, SENP6 inh -6, SENP7 block 8 and SENP8 block-2 -2.
`OCCCNc1ncnc2c1cnn2-c1ccc(Cl)cc1` gave LGR2 antag 7, SENP8 block-1 -10, HSP90 inh 16*, SENP6 inh 7, SENP7 block 6 and SENP8 block-2 -6.
`Cc1cc(N/C=C/C(=O)c2ccc(Br)cc2)no1` gave LGR2 antag -68, SENP8 block-1 -10, HSP90 inh 1, SENP6 inh -25, SENP7 block 1 and SENP8 block-2 -8.
Cc1ccc(S(=O)(=O)N(C)C[C@@H]2OCCCC[C@H](C)Oc3ccc(NC(=O)Nc4ccc(C(F)(F)F)cc4)cc3C(=O)N([C@@H](C)CO)C[C@H]2C)cc1 was read as LGR2 antag 1.
Screening Cc1ccc(S(=O)(=O)/N=C2\C(=O)c3ccccc3C([O-])=C2n2cc[n+](CCC(C)C)c2)cc1 returned SENP8 block-1 84*, HSP90 inh -2, SENP6 inh 38, SENP7 block 30 and SENP8 block-2 25.
Screening C/C(=N\NC(=O)c1c[nH]c2ccccc12)c1ccccn1 returned LGR2 antag -40, SENP8 block-1 -1, HSP90 inh 2, SENP6 inh -5, SENP7 block -2 and SENP8 block-2 -2.
COc1cccc(/C=C2\SC(=S)N(CCCC(=O)N3CCCC3)C2=O)c1 was read as LGR2 antag -12, SENP8 block-1 12, HSP90 inh -1, SENP6 inh 78*, SENP7 block 65* and SENP8 block-2 48.
`COc1ccc(C2NN=C(c3ccc(C)cc3)S2)cc1` (stereo not drawn) gave LGR2 antag -42, SENP8 block-1 -295 and HSP90 inh -5.
`CN1CCN(C2Cc3ccc(F)cc3Sc3cc(F)c(Cl)cc32)CC1` (stereo not drawn) gave LGR2 antag 9, SENP8 block-1 14, SENP6 inh -7, SENP7 block 4 and SENP8 block-2 -10.
CC(=O)Oc1ccc2c(=O)c(-c3ccccc3)coc2c1 was read as LGR2 antag -34, SENP8 block-1 -193, HSP90 inh 3, SENP6 inh 21, SENP7 block 59* and SENP8 block-2 22.
`Cc1nc2sc(-c3ccccc3)cc2c(=O)n1/N=C/N(C)C` gave LGR2 antag -20, SENP8 block-1 -235, HSP90 inh -3, SENP6 inh -21, SENP7 block 7 and SENP8 block-2 7.
For O=C(O)CCNc1cc(N2CCN(C(=O)c3ccco3)CC2)c2noc3c2c1C(=O)c1ccccc1-3 the results were LGR2 antag -2, SENP8 block-1 70*, HSP90 inh 2, SENP6 inh 51*, SENP7 block 35 and SENP8 block-2 36.
`C/C(=N/OC(=O)c1ccc(Cl)cc1Cl)c1oc(C)nc1C` gave LGR2 antag -7, SENP8 block-1 21, HSP90 inh 0, SENP6 inh 90*, SENP7 block 87* and SENP8 block-2 83*.
COc1cccc(-c2nc(-c3ccccn3)no2)c1OC was read as SENP8 block-1 -23, HSP90 inh -2, SENP6 inh -10, SENP7 block 3 and SENP8 block-2 -3.
Screening O=S(=O)(c1ccccc1F)N1CC[C@@H]2[C@H]1c1cc(-c3cccc(F)c3)ccc1N[C@@H]2CO returned LGR2 antag 97*.
Screening Cc1noc(C)c1S(=O)(=O)N(C)C[C@H]1OCCCC[C@@H](C)Oc2ccc(NC(=O)C3CCCCC3)cc2C(=O)N([C@H](C)CO)C[C@H]1C returned LGR2 antag 3.
`C[C@@H]1CCCCO[C@@H](CN(C)C(=O)Cc2ccccc2)[C@H](C)CN([C@H](C)CO)C(=O)c2cc(NC(=O)Nc3ccc(F)cc3)ccc2O1` gave LGR2 antag 7.
For Nc1[nH]n2c(=O)c3c(nc2c1N=Nc1ccc(Cl)cc1)CCCC3 the results were SENP8 block-1 45*, HSP90 inh -2, SENP6 inh 16, SENP7 block 14 and SENP8 block-2 9.
For Cc1ccc(C(=O)COC(=O)c2cccc(O)c2)s1 the results were LGR2 antag -24, SENP8 block-1 -4, SENP6 inh 93*, SENP7 block 95* and SENP8 block-2 83*.
For COc1ccc(S(=O)(=O)Nc2ccc3c(c2)C(=O)N([C@H](C)CO)C[C@@H](C)[C@@H](CN(C)C(=O)NC(C)C)O3)cc1 the results were LGR2 antag 4.
For Cc1ccc(-c2ccc3c(c2)O[C@@H](CN(C)Cc2ccncc2)[C@H](C)CN([C@@H](C)CO)S3(=O)=O)cc1 the results were LGR2 antag 3.
COc1cccc(S(=O)(=O)N[C@@H]2C=C[C@@H](CC(=O)NC3CCC3)O[C@H]2CO)c1 was read as LGR2 antag -5.
`Cc1cccc(NC(=O)c2ccc(NCC3CCCO3)c([N+](=O)[O-])c2)c1` (stereo not drawn) gave LGR2 antag -26, SENP8 block-1 25, HSP90 inh -1, SENP6 inh -6, SENP7 block -17 and SENP8 block-2 -7.
COCC(=O)Nc1ccc2c(c1)C(=O)N(C)C[C@H](OC)[C@@H](C)CN(Cc1cccnc1)[C@@H](C)CO2 was read as LGR2 antag -4.
`COc1ccc(S(=O)(=O)Nc2ccc3c(c2)CC(=O)N([C@H](C)CO)C[C@@H](C)[C@H](CN(C)S(=O)(=O)c2ccc(C)cc2)O3)cc1` gave LGR2 antag -1.
C[C@@H]1CN([C@H](C)CO)C(=O)Cc2cc(NC(=O)Nc3ccc(C(F)(F)F)cc3)ccc2O[C@@H]1CN(C)Cc1ccc(Oc2ccccc2)cc1 was read as LGR2 antag 14.
Cc1cc(OCc2nc3ccccc3s2)ccc1N was read as SENP8 block-1 -14, HSP90 inh 3, SENP6 inh 70*, SENP7 block 46 and SENP8 block-2 54*.
`COc1cccc(-c2cc(C(F)(F)F)c3c(N)c(C#N)sc3n2)c1` gave HSP90 inh -1, SENP6 inh 2, SENP7 block 86* and SENP8 block-2 0.
C[C@H]1CCCCO[C@@H](CN(C)C(=O)Nc2ccc(F)cc2)[C@@H](C)CN([C@@H](C)CO)C(=O)c2cc(NC(=O)C3CCCCC3)ccc2O1 was read as LGR2 antag 66*.
Screening COc1ccc(NC(=O)Nc2cccc3c2O[C@@H](CN(C)C(=O)Nc2ccc(OC)cc2)[C@H](C)CN([C@H](C)CO)C3=O)cc1 returned LGR2 antag 4.
